Screens as filed in PubChem.
Most compounds without a hit are left out; they make up all but 2.8% or so of the library.
HEK293 viab: counter-screen for SNCA expression inhibitors: cell viability | 150,000 tested, 0.12% active | Potency, µM (top dose mostly 57.1 µM), most hits filed as cytotoxic | HEK-293-SNCA-luc viability, GF-AFC fluorescence, 24 h; further: nearly all actives have a fitted effect of over 30% in size
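HEK-293-SNCA-luc cells (1500/well) plated 24 h, then exposed 24 h to a dilution series; GF-AFC added 30 min at 37C, fluorescence 405/540 nm; normalised to medium-only and DMSO wells, Hill fit.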
IP6K1 inhibitor: inhibitors of human IP6K1; 140,000 tested, 0.81% active; AID 1645851; activity change, % (series mostly up to about 58 µM); IP6K1 kinase, ADP-Glo luminescence, 2 h; active compounds read low; Q92551; in the data active means activity change below about -25%
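ADP-Glo luminescence measures ADP made by human IP6K1 during a 2 h RT reaction with ATP/IP6 (mix at 1.3 mM/130 uM); top library doses 57.5 and 19.1 uM final.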
KDM5B inh: blocks human KDM5B histone demethylase activity; Q9UGL1; KDM5B demethylase, FDH-coupled NADH fluorescence (FDH is formaldehyde dehydrogenase); Potency, µM (top dose mostly 57.7 µM), hits mostly inhibitors; 220,000 tested, 2.6% active; AID 1347165; further: nearly all actives have a fitted effect of over 70% in size
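Inhibition is measured as reduced NADH fluorescence generation from FDH coupling to formaldehyde release. Truncated KDM5BΔAP at 200 nM final acts on H3K4me3 peptide (12.5 µM in substrate mix) in pH 7.5 HEPES buffer with Tween-20, 30 min, room temperature.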
SNCA expr inhib: reduces expression of the alpha-synuclein gene; HEK-293 SNCA-luciferase knock-in, luminescence, 24 h; Potency, µM (doses to about 57.2 µM), actives largely listed as inhibitors; 140,000 tested, 0.17% active; AID 1671194; further: nearly all actives have a fitted effect of over 45% in size
Large screens that a line does not name were inactive; ! = not confirmed by another sample. Unless noted, the call rests on the fitted dose curve; in most records, active means well fitted curve in the direction sought with a large enough effect; inconclusive means small, poorly fitted or top-dose-only effect, or another doubt; inactive means no such curve, though single readings can be large; an effect the other way counts as inactive or inconclusive.

CC(C)CCC(=O)NCC(C)N1CCCC1 (stereo not drawn)	none (no result: HEK293 viab, IP6K1 inhibitor, SNCA expr inhib)
Cc1cc(C(=O)N2CCn3nc(C(C)O)cc3C2)c2ccc(F)cc2n1 (stereo not drawn)	none
Cc1cn2nc(C(=O)NCC(C)C)cc2c(N2CCCC2)n1	KDM5B inh 28.2µM
CCC1CN(c2ccc(-c3nc(-c4ccc(OC)cc4)no3)cn2)CCN1C (stereo not drawn)	KDM5B inh inconclusive
O=C(Cc1c[nH]c2ccccc12)N1CCC(c2nc(CCOCC3CCCC3)no2)C1 (stereo not drawn)	SNCA expr inhib 20µM
CC(=O)Oc1ccc2c(C)c(CC(=O)NCCc3ccc(Cl)cc3)c(=O)oc2c1OC(C)=O	none (no result: HEK293 viab, IP6K1 inhibitor, SNCA expr inhib)
COc1ccc(-c2nccn3cc(C(=O)O)nc23)cc1	KDM5B inh 28µM
CC(C)n1cc2cc(C(=O)NCc3ccccn3)sc2c1	KDM5B inh 25.1µM
COc1ccc(Cc2nc3nccc(-c4cccc(OC)c4)n3n2)cc1	KDM5B inh 20µM
COc1ccc2[nH]c(C(=O)N3CCCCCNC(=O)[C@@H]4CCC[C@@H]43)cc2c1	KDM5B inh 28µM
O=c1ccc(N2CCC(NS(=O)(=O)c3ccc(Cl)s3)CC2)nn1CC1CC1	KDM5B inh 14µM
COCCNC(=O)c1ccc2c(c1)N(C)C(CC(=O)NC(C)(C)CO)CO2 (stereo not drawn)	KDM5B inh 32µM
CC(NC(=O)c1ccc2c(c1)OCO2)C(=O)N1CCN(c2ccccn2)CC1 (stereo not drawn)	KDM5B inh 32µM
O=C(NCCN1CCCCC1)C1(CCO)CCN(c2ncccn2)C1 (stereo not drawn)	KDM5B inh 25µM
CC1(COCC2CC2)COc2ccc(C(=O)Nc3cccc([S+](C)(=O)[O-])c3)cc2N1 (stereo not drawn)	KDM5B inh inconclusive
Cc1ccsc1CN1CCCCC12Cc1ccccc1CNC2=O (stereo not drawn)	KDM5B inh inconclusive
CSCC[C@@H]1NC(=O)c2cc(NC(=O)c3ccc4ccn(C)c4c3)ccc2NC1=O	KDM5B inh 25.1µM
Cc1nc(-c2ccc(Cl)cc2)n(CC(=O)Nc2cccc(C(F)(F)F)c2)c(=O)c1CCO	SNCA expr inhib inconclusive
O=C(Nc1ccc2oc(-c3ccccc3F)nc2c1)c1cccc(I)c1	none (no result: HEK293 viab, IP6K1 inhibitor, SNCA expr inhib)
Cc1ccc(S(=O)(=O)N2CCCN(C(=O)c3cnn(Cc4ccccc4Cl)c3)CC2)cc1	none (no result: HEK293 viab, IP6K1 inhibitor, SNCA expr inhib)
COc1ccc(-c2cnc3[nH]cc(CC(=O)Nc4cccnc4)c3c2)cc1	KDM5B inh 40µM
C[C@@H](NC(=O)c1ccc(Cl)cc1)c1c(-c2ccc(F)cc2)noc1C(=O)O	KDM5B inh inconclusive
CCOC(=O)c1ccc(NC(=O)N2CCc3c(nc4cc[nH]n4c3=O)C2)cc1	KDM5B inh 22µM
CCn1cc(S(=O)(=O)Nc2ccc(F)c(F)c2)cn1	none (no result: HEK293 viab, IP6K1 inhibitor, SNCA expr inhib)
COC[C@@H]1CCCN1Cc1cc2cc3c(cc2[nH]c1=O)OCO3	KDM5B inh 28µM
O=C(Cc1c[nH]c2ncc(-c3ccccc3C(F)(F)F)cc12)N1CCOCC1	KDM5B inh inconclusive
CC1(CCCCc2ccccc2)COc2ccc(C(=O)NC3CC3)cc2N1 (stereo not drawn)	KDM5B inh 28.2µM
O=[S+]([O-])(c1ccccc1)c1nnn2c1nc(N1CCC(F)CC1)c1ccccc12	KDM5B inh inconclusive
CCOc1ccccc1NS(=O)(=O)c1cc(-c2c(C)nn3c2NC(=O)CCC3=O)ccc1OC	none (no result: HEK293 viab, IP6K1 inhibitor, SNCA expr inhib)
CCc1cc(C(=O)OC)c(N)s1	none (no result: HEK293 viab, IP6K1 inhibitor, SNCA expr inhib)
O=C(NC1CC(c2nnc(CO)n2C2CC2)C1)c1ccc(F)cc1Cl (stereo not drawn)	none
COc1cccc(-c2nc(-c3c(C)noc3C)cc3[nH]c(C)cc23)c1OC	none
CC1(COCC2CC2)COc2ccc(C(=O)NCc3ccccc3)cc2N1 (stereo not drawn)	KDM5B inh 35µM
COc1ccc(Cl)cc1C(=O)N[C@@H]1CN(c2ncccn2)C[C@H]1CN(C)C	KDM5B inh inconclusive
COCCn1ccc2c(C3=CCOCC3)nc(-c3cccc(O)c3)cc21	KDM5B inh 40µM
O=C(NCc1nnc2c(-c3nc(C4CC4)no3)cccn12)c1cc(F)ccc1Cl	KDM5B inh 28.2µM
CCC1=C(C(=O)OC)C(c2ccccc2C)N2C(CC(=O)NCC3CC3)=CSC2=N1 (stereo not drawn)	KDM5B inh 32µM
CCc1noc(-c2cccn3c(CNC(=O)c4ccoc4)nnc23)n1	KDM5B inh 14.1µM
CC(C)NC(=O)N1CCC2(CC1)CN(C(=O)c1ccnc(N)c1)Cc1ccccc1O2	KDM5B inh 79.4µM
CCc1noc(-c2ccn3c(CNC(=O)c4ccoc4)nnc3c2)n1	KDM5B inh 28.2µM
Cc1ccc2c(c1)N(CCCC(=O)N1CCC(C)(c3noc(-c4ccccc4)n3)CC1)C(=O)CO2	HEK293 viab inconclusive, SNCA expr inhib inconclusive (no result: KDM5B inh)
CCOC(=O)C1(Cc2ccc(Cl)cc2)CCN(C(=O)c2cc(C)oc2C)CC1	HEK293 viab inconclusive, KDM5B inh 32µM
O=C(Nc1ccc2ccc(=O)oc2c1)C1=Cc2ccccc2OC=C1	none (no result: HEK293 viab, IP6K1 inhibitor, SNCA expr inhib)
CC(Oc1cccc(Cl)c1)C(=O)NCc1nnc2ccc(-c3ccccc3)nn12 (stereo not drawn)	KDM5B inh inconclusive
c1cc(-c2cc3c(ccn3Cc3ccncc3)c(N3CCOCC3)n2)c2cn[nH]c2c1	KDM5B inh 20µM
O=C(Nc1ccc(F)cc1)c1cc(-c2ccco2)on1	none (no result: HEK293 viab, IP6K1 inhibitor, SNCA expr inhib)
CCCCn1nc(C(=O)Nc2nnc(C)s2)c2ccccc2c1=O	none (no result: HEK293 viab, IP6K1 inhibitor, SNCA expr inhib)
CC(C)CNc1ccc2c(n1)C(C)(C(=O)NC1CCN(C)CC1)CN(Cc1ccccc1)C2 (stereo not drawn)	none
O=C(C1CCC1)N1CCCC(Cc2nc(C3CCOCC3)no2)C1 (stereo not drawn)	KDM5B inh 35.5µM
CCOc1cc(-c2noc(-c3nnn4c3COC(c3ccc(F)cc3)C4)n2)ccc1OC (stereo not drawn)	KDM5B inh 25µM
CC1(CCCCc2ccccc2)COc2ccc(C(=O)Nc3cccnc3)cc2N1 (stereo not drawn)	KDM5B inh 28µM, SNCA expr inhib inconclusive
COCCN(C)C(=O)c1nc2nc(-c3ccccc3)c(Cl)cc2n1C	KDM5B inh inconclusive
Cc1nc2nc(SCC(=O)NCc3ccccc3)nn2c(C)c1Cc1ccccc1Cl	KDM5B inh inconclusive
CCc1ccc(OCC(=O)Nc2cc3c(cc2S(=O)(=O)c2ccc(C)cc2)n(C)c(=O)n3C)cc1	none (no result: HEK293 viab, IP6K1 inhibitor, SNCA expr inhib)
CNCCN1C(=O)CC[C@H]2CN(c3ncc(Cl)cc3F)CC[C@H]21	KDM5B inh 25µM
Cn1cc(CC(=O)N2CCCc3ncc(C(=O)Nc4cccc(C(F)(F)F)c4)cc32)c2ccccc21	KDM5B inh 22µM
Cc1ccc(C2=NC3(CCN(C(=O)c4cccc5[nH]ccc45)CC3)ON2)cc1	KDM5B inh 32µM
COCCN1C(=O)c2ccccc2C(C(=O)Nc2ccc(C)cc2Cl)C12CCCC2 (stereo not drawn)	KDM5B inh 28µM, SNCA expr inhib inconclusive
Cc1cc(C(=O)N[C@H](C)c2c(-c3ccc(Cl)cc3)noc2C(=O)O)c(C)o1	KDM5B inh 28.2µM
CCOc1ccccc1C(=O)NCc1nnc2c(-c3nc(C4CC4)no3)cccn12	none
